What all share (assay): DAPPL (digital affinity profiling via proximity ligation, sequencing); 10 mM Tris-HCl pH 7.5, 50 mM NaCl, 1 mM DTT, 4% glycerol, room temperature, 30 min; GST-TFs on glutathione beads, 16-mer random dsDNA library, 0.1% formaldehyde crosslink after washing; high values mean tight binding
One assay deals with T1, FLI1 (Homo sapiens, UniProt Q01543 1-452).
T1 sequence: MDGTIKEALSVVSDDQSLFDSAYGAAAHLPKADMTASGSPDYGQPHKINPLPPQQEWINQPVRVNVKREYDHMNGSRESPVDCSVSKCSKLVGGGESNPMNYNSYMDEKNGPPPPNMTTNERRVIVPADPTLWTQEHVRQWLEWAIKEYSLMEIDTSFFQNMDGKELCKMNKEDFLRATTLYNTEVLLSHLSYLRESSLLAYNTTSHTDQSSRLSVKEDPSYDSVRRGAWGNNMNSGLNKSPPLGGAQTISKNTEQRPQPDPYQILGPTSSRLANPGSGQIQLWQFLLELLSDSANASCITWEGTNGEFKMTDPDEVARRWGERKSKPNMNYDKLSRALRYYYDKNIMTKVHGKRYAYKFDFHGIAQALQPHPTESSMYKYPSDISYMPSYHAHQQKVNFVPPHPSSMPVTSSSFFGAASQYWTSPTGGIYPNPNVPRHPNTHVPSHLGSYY
As to conditions: protein: recombinant; tags: N-terminal GST; dsDNA, one strand shown. The method in brief:
(§1)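 Binding signal is defined as a hexamer's read frequency for one factor over its frequency for the tag-only sample. To obtain reads, GST-fused human transcription factors were expressed in yeast, captured on glutathione beads, barcoded with DNA and pooled with that sample. Pools met 200 nmole of a 16-mer random double-stranded DNA library in Tris/NaCl/DTT/glycerol buffer for 30 min at room temperature before washing, 0.1% formaldehyde crosslinking, proximity ligation (BsaI/T4 ligase, 1 h, 37 °C), PCR and Illumina NextSeq500 sequencing.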

The next assay has as its target T2, ELK1 (Homo sapiens, UniProt P19419 1-428).
T2 sequence: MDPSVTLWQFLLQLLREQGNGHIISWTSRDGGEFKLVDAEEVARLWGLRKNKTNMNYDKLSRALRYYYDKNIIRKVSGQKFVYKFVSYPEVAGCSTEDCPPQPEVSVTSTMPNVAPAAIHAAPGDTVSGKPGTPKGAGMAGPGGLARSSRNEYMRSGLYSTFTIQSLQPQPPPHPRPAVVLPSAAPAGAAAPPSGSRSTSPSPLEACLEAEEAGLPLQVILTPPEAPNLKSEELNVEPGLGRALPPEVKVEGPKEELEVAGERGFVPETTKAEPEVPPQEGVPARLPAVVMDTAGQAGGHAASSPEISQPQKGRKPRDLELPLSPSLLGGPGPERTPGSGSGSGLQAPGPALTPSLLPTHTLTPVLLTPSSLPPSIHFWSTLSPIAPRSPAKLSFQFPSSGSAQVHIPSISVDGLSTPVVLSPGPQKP
As to conditions: protein: recombinant; tags: N-terminal GST; dsDNA, one strand shown. The method in brief:
as §1

The next assay deals with T3, GABPA (Homo sapiens, UniProt Q06546 1-454).
T3 sequence: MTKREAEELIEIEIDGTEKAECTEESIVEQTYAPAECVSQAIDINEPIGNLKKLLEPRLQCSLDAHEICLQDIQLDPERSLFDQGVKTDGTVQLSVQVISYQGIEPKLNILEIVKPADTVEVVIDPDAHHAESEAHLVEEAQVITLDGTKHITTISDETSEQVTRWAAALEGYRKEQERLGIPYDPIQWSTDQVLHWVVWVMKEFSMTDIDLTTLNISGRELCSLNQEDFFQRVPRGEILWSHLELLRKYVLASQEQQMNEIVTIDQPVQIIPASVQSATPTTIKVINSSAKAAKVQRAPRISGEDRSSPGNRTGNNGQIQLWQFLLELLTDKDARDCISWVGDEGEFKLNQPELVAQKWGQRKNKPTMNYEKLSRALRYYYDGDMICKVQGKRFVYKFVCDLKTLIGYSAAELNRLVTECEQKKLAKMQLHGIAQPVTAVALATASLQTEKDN
Particulars: protein: recombinant; tags: N-terminal GST; dsDNA, one strand shown. In outline: as §1

The target in the next assay is T4, ERG (Homo sapiens, UniProt P11308 1-479).
T4 sequence: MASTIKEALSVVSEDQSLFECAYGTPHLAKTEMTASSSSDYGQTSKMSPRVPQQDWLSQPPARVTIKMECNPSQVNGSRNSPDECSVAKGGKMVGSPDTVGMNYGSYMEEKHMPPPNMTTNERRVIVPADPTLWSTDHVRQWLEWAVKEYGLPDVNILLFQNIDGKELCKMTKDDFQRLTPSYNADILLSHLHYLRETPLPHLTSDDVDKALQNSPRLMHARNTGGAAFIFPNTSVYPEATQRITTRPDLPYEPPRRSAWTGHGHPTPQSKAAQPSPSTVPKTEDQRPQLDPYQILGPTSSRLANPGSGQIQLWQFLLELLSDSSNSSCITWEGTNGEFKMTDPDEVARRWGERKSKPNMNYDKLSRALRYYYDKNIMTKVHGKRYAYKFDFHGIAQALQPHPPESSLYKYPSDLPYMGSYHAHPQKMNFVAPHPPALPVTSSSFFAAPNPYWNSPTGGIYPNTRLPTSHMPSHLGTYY
As to conditions: protein: recombinant; tags: N-terminal GST; dsDNA, one strand shown. In outline:
as §1

A further assay addresses ELF1 (Homo sapiens, UniProt P32519 1-619). As to conditions: protein: recombinant; tags: N-terminal GST; dsDNA, one strand shown. The method in brief:
as §1

The target of a further assay is T5, EHF (Homo sapiens, UniProt Q9NZC4 1-300).
T5 sequence: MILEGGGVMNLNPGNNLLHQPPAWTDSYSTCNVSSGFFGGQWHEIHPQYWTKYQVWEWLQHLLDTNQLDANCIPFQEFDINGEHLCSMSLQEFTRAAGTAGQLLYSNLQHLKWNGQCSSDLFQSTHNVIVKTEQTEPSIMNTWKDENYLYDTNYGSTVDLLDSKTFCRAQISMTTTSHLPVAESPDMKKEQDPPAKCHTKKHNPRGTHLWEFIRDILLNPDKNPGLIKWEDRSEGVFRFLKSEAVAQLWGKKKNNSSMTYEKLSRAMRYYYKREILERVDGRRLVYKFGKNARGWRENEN
As to conditions: protein: recombinant; tags: N-terminal GST; dsDNA, one strand shown. In outline: as §1

Another assay deals with SPI1 (Homo sapiens, UniProt P17947 1-270). As to conditions: protein: recombinant; tags: N-terminal GST; dsDNA, one strand shown. The method in brief: as §1
The target in another assay is SPIB (Homo sapiens, UniProt Q01892 1-262). As to conditions: protein: recombinant; tags: N-terminal GST; dsDNA, one strand shown. In outline:
as §1

The next assay concerns the target T6, ELK3 (Homo sapiens, UniProt P41970 1-407).
T6 sequence: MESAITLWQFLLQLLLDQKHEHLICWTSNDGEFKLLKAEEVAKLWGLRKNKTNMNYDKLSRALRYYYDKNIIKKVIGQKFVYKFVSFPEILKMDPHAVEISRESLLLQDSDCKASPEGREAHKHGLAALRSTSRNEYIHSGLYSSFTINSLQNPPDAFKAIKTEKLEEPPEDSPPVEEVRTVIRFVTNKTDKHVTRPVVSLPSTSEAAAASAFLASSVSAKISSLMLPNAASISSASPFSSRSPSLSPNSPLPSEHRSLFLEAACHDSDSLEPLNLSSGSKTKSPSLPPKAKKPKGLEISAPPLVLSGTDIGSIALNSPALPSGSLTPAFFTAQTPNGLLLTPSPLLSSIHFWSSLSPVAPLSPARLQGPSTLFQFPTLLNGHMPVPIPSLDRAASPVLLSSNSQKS
Particulars: protein: recombinant; tags: N-terminal GST; dsDNA, one strand shown. The method in brief: as §1

The target of a further assay is T7, FEV (Homo sapiens, UniProt Q99581 1-238).
T7 sequence: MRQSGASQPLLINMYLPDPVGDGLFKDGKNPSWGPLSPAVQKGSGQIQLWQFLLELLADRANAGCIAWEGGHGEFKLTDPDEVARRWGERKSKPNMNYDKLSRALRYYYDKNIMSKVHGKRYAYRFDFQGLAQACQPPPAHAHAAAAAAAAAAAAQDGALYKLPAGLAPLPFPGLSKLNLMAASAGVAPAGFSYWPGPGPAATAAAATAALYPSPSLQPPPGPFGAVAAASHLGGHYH
Particulars: protein: recombinant; tags: N-terminal GST; dsDNA, one strand shown. The method in brief:
as §1

The target of the next assay is ETV5 (Homo sapiens, UniProt P41161 1-510). As to conditions: protein: recombinant; tags: N-terminal GST; dsDNA, one strand shown. In outline:
as §1

Another assay has as its target HSF1 (Homo sapiens, UniProt Q00613 1-529). Particulars: protein: recombinant; tags: N-terminal GST; chain copies: 3; dsDNA, one strand shown. The method in brief:
as §1

The next assay has as its target ELF4 (Homo sapiens, UniProt Q99607 1-663). As to conditions: protein: recombinant; tags: N-terminal GST; dsDNA, one strand shown. The method in brief: as §1
The next assay addresses T8, ELK4 (Homo sapiens, UniProt P28324-2 1-405).
T8 sequence: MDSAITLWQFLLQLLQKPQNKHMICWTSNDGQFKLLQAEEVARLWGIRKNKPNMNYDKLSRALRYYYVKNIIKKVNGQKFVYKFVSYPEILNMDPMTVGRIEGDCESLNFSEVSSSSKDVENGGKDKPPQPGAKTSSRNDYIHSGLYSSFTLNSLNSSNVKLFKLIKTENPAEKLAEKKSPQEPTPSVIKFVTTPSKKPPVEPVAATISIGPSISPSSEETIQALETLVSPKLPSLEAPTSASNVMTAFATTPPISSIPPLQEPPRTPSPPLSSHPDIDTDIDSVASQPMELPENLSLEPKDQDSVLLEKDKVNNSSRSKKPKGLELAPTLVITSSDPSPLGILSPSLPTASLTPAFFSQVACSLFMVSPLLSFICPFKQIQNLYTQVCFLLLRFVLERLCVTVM
As to conditions: protein: recombinant; tags: N-terminal GST; dsDNA, one strand shown. The method in brief:
as §1

The target of another assay is T9, ETV2 (Homo sapiens, UniProt O00321 1-342).
T9 sequence: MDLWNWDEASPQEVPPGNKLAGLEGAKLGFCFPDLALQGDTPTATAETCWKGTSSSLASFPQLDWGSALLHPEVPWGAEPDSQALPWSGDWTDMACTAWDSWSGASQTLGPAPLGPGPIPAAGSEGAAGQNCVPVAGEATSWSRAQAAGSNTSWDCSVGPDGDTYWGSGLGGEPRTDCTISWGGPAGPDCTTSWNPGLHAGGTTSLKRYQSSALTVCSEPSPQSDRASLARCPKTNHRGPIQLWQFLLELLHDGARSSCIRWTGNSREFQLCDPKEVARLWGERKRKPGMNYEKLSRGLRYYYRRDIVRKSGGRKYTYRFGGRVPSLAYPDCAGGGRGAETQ
As to conditions: protein: recombinant; tags: N-terminal GST; dsDNA, one strand shown. The method in brief:
as §1

In the next assay the target is T10, ELF3 (Homo sapiens, UniProt P78545 1-371).
T10 sequence: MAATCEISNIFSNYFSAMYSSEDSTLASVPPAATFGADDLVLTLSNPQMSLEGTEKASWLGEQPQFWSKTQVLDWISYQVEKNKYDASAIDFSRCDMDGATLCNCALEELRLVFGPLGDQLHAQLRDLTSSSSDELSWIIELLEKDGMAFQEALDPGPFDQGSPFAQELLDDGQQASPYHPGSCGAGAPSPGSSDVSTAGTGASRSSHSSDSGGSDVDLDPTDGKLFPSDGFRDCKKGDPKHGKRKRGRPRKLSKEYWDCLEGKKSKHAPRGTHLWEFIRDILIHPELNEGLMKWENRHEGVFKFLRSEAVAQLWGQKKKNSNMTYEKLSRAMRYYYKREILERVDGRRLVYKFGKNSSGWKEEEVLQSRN
As to conditions: protein: recombinant; tags: N-terminal GST; dsDNA, one strand shown. In outline: as §1

For another assay, the target named is CRX (Homo sapiens, UniProt O43186 1-299). Particulars: protein: recombinant; tags: N-terminal GST; dsDNA, one strand shown. In outline:
as §1

For a further assay, the target named is ETV1 (Homo sapiens, UniProt P50549 1-477). Particulars: protein: recombinant; tags: N-terminal GST; dsDNA, one strand shown. The method in brief: as §1

From publication PMC7862700, “An all-to-all approach to the identification of sequence-specific readers for epigenetic DNA modifications on cytosine” come the findings set out here.

Chain of SPIB (Q01892 whole entry): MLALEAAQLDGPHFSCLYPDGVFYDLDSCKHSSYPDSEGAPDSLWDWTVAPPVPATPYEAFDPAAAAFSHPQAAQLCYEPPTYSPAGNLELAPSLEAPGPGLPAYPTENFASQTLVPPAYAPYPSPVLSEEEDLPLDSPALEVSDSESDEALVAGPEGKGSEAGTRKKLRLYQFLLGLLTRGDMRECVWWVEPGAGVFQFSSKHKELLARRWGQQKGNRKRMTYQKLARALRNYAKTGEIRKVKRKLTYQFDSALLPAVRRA
Chain of ETV1 (P50549 whole entry): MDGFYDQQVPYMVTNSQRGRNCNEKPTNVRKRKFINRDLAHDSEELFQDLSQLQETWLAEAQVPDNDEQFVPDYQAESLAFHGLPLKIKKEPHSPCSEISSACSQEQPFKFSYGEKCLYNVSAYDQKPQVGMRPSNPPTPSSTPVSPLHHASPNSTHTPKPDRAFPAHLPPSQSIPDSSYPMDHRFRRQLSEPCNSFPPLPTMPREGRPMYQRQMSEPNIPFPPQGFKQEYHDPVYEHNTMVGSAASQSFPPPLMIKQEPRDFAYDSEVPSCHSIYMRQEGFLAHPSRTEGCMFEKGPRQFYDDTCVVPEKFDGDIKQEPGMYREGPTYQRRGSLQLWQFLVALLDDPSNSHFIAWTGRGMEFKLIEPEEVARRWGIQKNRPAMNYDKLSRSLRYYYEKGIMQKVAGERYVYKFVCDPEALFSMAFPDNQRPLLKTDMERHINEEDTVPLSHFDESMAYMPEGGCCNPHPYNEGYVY
Chain of ETV5 (P41161 whole entry): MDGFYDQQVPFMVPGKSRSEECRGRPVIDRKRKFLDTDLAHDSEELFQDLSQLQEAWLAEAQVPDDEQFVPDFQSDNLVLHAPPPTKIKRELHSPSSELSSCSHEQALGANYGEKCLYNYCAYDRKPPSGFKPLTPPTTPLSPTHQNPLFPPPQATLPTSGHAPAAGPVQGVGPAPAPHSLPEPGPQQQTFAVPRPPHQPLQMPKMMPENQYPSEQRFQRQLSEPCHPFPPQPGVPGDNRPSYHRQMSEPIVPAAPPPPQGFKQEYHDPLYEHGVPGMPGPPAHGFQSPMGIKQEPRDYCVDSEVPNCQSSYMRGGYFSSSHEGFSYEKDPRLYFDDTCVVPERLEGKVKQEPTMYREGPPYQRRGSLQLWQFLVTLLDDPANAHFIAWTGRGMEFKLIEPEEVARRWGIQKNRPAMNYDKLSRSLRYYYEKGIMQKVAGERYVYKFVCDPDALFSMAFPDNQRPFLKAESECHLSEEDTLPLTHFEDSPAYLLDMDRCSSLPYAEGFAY
Chain of ELF1 (P32519 whole entry): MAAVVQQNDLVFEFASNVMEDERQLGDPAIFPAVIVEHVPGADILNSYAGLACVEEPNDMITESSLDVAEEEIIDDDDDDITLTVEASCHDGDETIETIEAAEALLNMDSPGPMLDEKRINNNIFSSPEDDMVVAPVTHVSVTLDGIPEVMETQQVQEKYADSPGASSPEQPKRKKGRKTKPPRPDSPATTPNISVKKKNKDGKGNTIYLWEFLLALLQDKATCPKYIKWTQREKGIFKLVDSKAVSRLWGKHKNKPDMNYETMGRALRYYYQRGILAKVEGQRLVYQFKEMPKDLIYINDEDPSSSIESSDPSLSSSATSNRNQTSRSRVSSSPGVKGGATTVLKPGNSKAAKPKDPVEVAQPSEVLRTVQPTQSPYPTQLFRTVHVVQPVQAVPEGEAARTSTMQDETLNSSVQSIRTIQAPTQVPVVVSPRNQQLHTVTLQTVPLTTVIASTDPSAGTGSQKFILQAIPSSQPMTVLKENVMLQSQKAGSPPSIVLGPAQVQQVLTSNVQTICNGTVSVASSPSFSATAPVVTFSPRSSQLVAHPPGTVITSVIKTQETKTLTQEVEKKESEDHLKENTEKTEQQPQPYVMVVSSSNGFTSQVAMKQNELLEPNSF
Chain of CRX (O43186 whole entry): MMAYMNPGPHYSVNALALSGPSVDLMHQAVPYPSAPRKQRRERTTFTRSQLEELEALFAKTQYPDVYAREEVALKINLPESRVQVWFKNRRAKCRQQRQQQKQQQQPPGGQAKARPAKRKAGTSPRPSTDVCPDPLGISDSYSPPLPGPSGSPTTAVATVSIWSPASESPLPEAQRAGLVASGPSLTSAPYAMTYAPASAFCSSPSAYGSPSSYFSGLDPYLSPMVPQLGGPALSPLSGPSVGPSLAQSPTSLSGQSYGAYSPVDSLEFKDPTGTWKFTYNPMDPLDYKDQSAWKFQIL
Chain of ELF4 (Q99607 whole entry): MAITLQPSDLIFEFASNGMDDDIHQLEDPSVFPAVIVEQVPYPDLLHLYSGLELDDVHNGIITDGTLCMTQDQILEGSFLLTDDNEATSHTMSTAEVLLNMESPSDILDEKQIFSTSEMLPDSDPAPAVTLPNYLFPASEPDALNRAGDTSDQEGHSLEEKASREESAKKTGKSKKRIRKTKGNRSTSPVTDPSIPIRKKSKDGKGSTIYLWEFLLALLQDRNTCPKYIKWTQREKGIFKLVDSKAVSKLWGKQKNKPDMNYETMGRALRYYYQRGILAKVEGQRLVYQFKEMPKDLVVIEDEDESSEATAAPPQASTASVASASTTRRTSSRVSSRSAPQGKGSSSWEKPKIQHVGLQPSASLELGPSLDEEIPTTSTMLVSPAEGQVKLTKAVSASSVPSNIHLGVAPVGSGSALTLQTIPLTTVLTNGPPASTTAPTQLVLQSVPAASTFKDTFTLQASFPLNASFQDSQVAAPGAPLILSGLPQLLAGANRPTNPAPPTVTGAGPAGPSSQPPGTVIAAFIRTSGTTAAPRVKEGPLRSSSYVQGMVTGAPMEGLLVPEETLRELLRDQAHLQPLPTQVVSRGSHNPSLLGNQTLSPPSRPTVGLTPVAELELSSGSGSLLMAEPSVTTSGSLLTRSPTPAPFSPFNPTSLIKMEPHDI
Chain of HSF1 (Q00613 whole entry): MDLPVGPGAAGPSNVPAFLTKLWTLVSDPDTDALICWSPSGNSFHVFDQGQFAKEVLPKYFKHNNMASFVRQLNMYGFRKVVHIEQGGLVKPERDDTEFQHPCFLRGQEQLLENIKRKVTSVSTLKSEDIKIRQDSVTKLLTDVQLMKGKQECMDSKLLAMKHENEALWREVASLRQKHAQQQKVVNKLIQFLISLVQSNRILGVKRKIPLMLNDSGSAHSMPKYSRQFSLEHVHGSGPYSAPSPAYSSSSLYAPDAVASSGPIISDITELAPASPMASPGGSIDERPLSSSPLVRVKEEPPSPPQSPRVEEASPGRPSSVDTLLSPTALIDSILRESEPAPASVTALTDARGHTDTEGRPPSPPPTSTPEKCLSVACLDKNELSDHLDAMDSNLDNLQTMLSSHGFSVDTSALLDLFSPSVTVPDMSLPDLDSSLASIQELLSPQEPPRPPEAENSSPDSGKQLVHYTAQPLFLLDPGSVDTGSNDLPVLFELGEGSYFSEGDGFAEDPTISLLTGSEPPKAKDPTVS

As to GTTTTA, the binding signal in the assay with FLI1 was 1.17 fold enrichment (6-mer frequency, TF over GST control); with ELK1 it was 1.05 fold enrichment (6-mer frequency, TF over GST control); in the assay with GABPA it was 1.14 fold enrichment (6-mer frequency, TF over GST control); with ERG it was 1.07 fold enrichment (6-mer frequency, TF over GST control); in the assay with ELF1, 1.07 fold enrichment (6-mer frequency, TF over GST control); in the assay with EHF it was 1.11 fold enrichment (6-mer frequency, TF over GST control). In addition, the binding signal was 1.12 fold enrichment (6-mer frequency, TF over GST control) with SPI1; 1.16 fold enrichment (6-mer frequency, TF over GST control) in the assay with SPIB; 1.08 fold enrichment (6-mer frequency, TF over GST control) with ELK3; 1.08 fold enrichment (6-mer frequency, TF over GST control) with FEV; 1.07 fold enrichment (6-mer frequency, TF over GST control) with ETV5; 1.17 fold enrichment (6-mer frequency, TF over GST control) with HSF1. The binding signal in the assay with ELF4 was 1.15 fold enrichment (6-mer frequency, TF over GST control); with ELK4, 1.07 fold enrichment (6-mer frequency, TF over GST control); with ETV2, 1.1 fold enrichment (6-mer frequency, TF over GST control); with ELF3 it was 1.06 fold enrichment (6-mer frequency, TF over GST control); in the assay with CRX, 1.41 fold enrichment (6-mer frequency, TF over GST control); with ETV1 it was 1.13 fold enrichment (6-mer frequency, TF over GST control).
